Laboratory results: ChEMBL document CHEMBL3988442, “University of Dundee, Small-Polar-MMV Screening Library” (2021)
Where “and” joins values, the source holds several entries; their conditions need not be identical. Identical values can stand only once. Screen size: about 34,000 compounds; about 290 (0.85%) showed an effect of 50% or more. For the sample, strong results were picked, then their nearest neighbours and some compounds at random.

System: Plasmodium falciparum
Assay: Plasmodium falciparum sporozoite viability assay
Type: functional, organism-based
Parameters: scale not given: in the data most compounds retested in dose-response had high values

SMILES | Percent Effect [%] | Percent Effect (10 mM as filed; unlikely as a test dose)
Cn1cnc2c1CCN(Cc1csc(-c3ccc(F)cc3)n1)C2 |  | -9.047% and 9.476% and -2.391%
CC(=O)N1CCCC1c1ccc(C(=O)N2CCOCC2)s1 (configuration not stated) | 9.227 | 
COc1ccc(CN(Cc2ccccn2)Cc2cncn2C)cc1.O=C(O)CC(O)(CC(=O)O)C(=O)O | 3.185 | 
O=C1[C@H]2CN(S(=O)(=O)C3CC3)C[C@H]2CN1CC1CC1 | 4.506 | 
O=c1[nH]c(CCN2CCCC2Cn2cncn2)nc2ccccc12 (configuration not stated) | 9.596 | 
Cc1cccc(-c2noc([C@@H]3Cc4nc[nH]c4CN3)n2)c1 |  | 77.23% and 75.76%
CC(C)(C)n1ncc2c1CCCC2NCc1cccc(C(N)=O)c1 (configuration not stated) |  | -6.583% and -14.2%
CC(C)(CO)NCc1ccc(OCc2ccc3c(c2)OCCO3)cc1.Cl |  | 25.27% and 55.16%
Cc1nccc(-c2cccc(-c3ccn(CC4CCNC4)n3)c2)n1 (configuration not stated) |  | -3.675% and -28.15% and -23.4%
CSCC[C@H](N)c1nnc(SCc2cc(C)ccc2C)o1.Cl | -8.516 | 
COc1cccc(-c2ncc(CN3C[C@@H]4CC[C@H](C3)N(C)C4=O)s2)c1 |  | 84.86% and 76.95%
CC(=O)N1CC(c2ccnc(Nc3ccc(C)cn3)n2)C1 |  | 15.77% and 8.208% and 11.03%
COC(=O)c1cccn1C1CCN(Cc2nc3ccccc3o2)CC1 | -2.498 | 
NC(=O)c1cc(C2CCCN(CCOCC3CC3)C2)n[nH]1 (configuration not stated) | -0.5536 | 
Cc1ccccc1C(C(=O)O)N(C)CC1CCOCC1 (configuration not stated) | -26.36 | 
Cn1ncc2ccc(C3CCCN(C(=O)Cc4cccs4)C3)nc21 (configuration not stated) | 10.94 | 
CC(Cn1cccn1)NC(=O)NCCc1cccnc1 (configuration not stated) | 12 | 
COc1cccc(Nc2nc(-c3ccncc3)nc3c2CNCC3)c1.Cl | 6.202 | 
O=C(C1CCOCC1)N1CCc2ncc(CN3CCCCC3)n2CC1 | -3.866 | 
CN(C)CC(=O)N1CCC2(CC1)COc1ccccc1S(=O)(=O)N(C)C2 | -1.316 | 
Cc1ccnc(NC(=O)c2ccc(Cl)o2)c1 |  | 72.69% and 57.82%
Cc1cccc(CN2CCCCC2c2n[nH]cc2-c2cc(C)no2)c1.Cl (configuration not stated) |  | -21.49% and -8.887% and 2.992%
CCOCc1ncn2c1CN(C(=O)Nc1ccccc1CC)CC2 | 3.671 | 

SMILES | Percent Effect [%] | Percent Effect (10 mM as filed; unlikely as a test dose)
CCC(=O)N1CCC(c2ncc(C(=O)Nc3ccccc3)c(C)n2)C1 (configuration not stated) | 8.085 | 
Cc1[nH]/c(=N\C(=O)c2csc(NCC(C)C)n2)sc1C |  | 72.35% and 45.27% and 35.24%
CN(Cc1nnc(-c2cccs2)o1)Cc1nc2c(s1)CCCC2 |  | 22.52% and 35.26% and 20.64%
Cc1cccc(-c2noc(CN3CCOCC3C)n2)c1 (configuration not stated) | 5.079 | 
Cc1cccc(CN2C[C@@H]3[C@@H](C(=O)NCC(C)C)CCS(=O)(=O)[C@@H]3C2)c1.O=C(O)C(F)(F)F | 5.351 | 
Cc1cc(C)nc(N2CCC(CNC(=O)c3ccccn3)CC2)n1 | 1.904 | 
CN(Cc1noc(C2CC2)n1)C1CCN(CC(=O)N2CCOCC2)C1 (configuration not stated) | 4.316 | 
CCc1nc(C2CCCN(C(=O)NCCOC)C2)no1 (configuration not stated) | 15.54 | 
COCCN(C)c1ccc(NCc2cscn2)nc1 |  | 95.11% and 93.26%
COc1ccccc1C(=O)Nc1nc2c(s1)CN(S(=O)(=O)C1CC1)CC2 |  | 82.29% and 80.43%
O=C(O)CCCNC(=O)N1CCc2c([nH]c3ccc(Cl)cc23)C1 |  | 31.15% and 28.91%
COC1COC2(CCN(CC3CCOCC3)CC2)C1.O=C(O)C(F)(F)F (configuration not stated) | 2.7 | 
CCn1c(C)cc(C(=O)N2CCc3nnc(N)cc3C2)c1C |  | -3.903% and -4.783% and -13.87%
COc1ccc(C(C(=O)O)N2CCC(Cn3cccn3)CC2)cc1F (configuration not stated) |  | -7.781% and -11.29%
CCNC(=O)C(C)NC(=O)c1cnc(-c2ccc(C)cc2C)s1 (configuration not stated) | 5.538 | 
CC(C(=O)Nc1ccnn1C(C)C)N1CCN(Cc2ccccc2)CC1 (configuration not stated) | -6.509 | 
Cc1c[nH]nc1C1CN(Cc2cnn(-c3ccccc3C(=O)O)c2)C1 | -1.554 | 
O=C(CCc1ccc2c(c1)OCO2)N1CCCC(n2cccn2)C1 (configuration not stated) |  | -3.407% and -9.243% and -9.365%
CCOc1ccnc(N2CCN(C(=O)c3c(CC)noc3C)CC2)n1 | -6.802 | 
CCOC(=O)c1ccc(NC(=O)Cn2cc(I)cn2)cc1 |  | -22.37% and -20.15% and -13.35%
Cn1ncc(NCc2cccc(F)c2)c(Cl)c1=O | 2.958 | 
Nc1nccnc1CC1CCCN(Cc2cccc3[nH]ccc23)C1 (configuration not stated) | 4.859 | 
CC(C)Cc1nc(CO)n(-c2ccc3c(c2)OCCO3)n1 |  | 46.72% and 37.75%

SMILES | Percent Effect [%] | Percent Effect (10 mM as filed; unlikely as a test dose)
O=C(CCn1cccn1)NS(=O)(=O)N1CCCc2ccccc21 |  | 88.08% and 94.17% and 83.19%
COc1cccc(Nc2nc(N3CCCC3)nc3c2CNCC3)c1.Cl | 4.348 | 
O=C(O)C1CCN(c2ccc(Sc3ccc(Br)cc3)nn2)CC1 |  | -3.247% and -5.657%
Cl.c1cnc(N2CCCC(NCc3cccc4c3OCCO4)C2)nc1 (configuration not stated) | -3.04 | 
Cc1nccc([C@@H]2C[C@H]3CN(S(=O)(=O)c4ccccc4)C[C@H]3O2)n1 | -0.614 | 
COc1cc(N2C[C@@H]3COC[C@]3(COCc3ccccn3)C2)ncn1.O=C(O)C(F)(F)F.O=C(O)C(F)(F)F | 7.967 | 
c1ccc(-c2nc(CNC3CCc4ncnn4C3)cs2)cc1 (configuration not stated) | 1.596 | 
CC(C)Oc1ccc2c(NC(=O)[C@H](C)O)nn(CC(F)(F)F)c2c1 |  | -22.23% and -11.46%
CCc1nc(CC(=O)N2CCCCC2Cn2cccn2)cs1 (configuration not stated) | 3.352 | 
CC(=O)Nc1nc(C(=O)N2CCC(Nc3cccnn3)CC2)cs1 | -14.59 | 
O=c1cc(N2CCOCC2)cnn1CCc1ccc(F)cc1 |  | -2.466% and -5.477%
Cc1cc(CN2CCCC(c3cc(C(F)(F)F)[nH]n3)C2)no1 (configuration not stated) | 9.793 | 
CC(C)NC(=O)C1CCN(c2nc3nc[nH]c(=O)c3s2)CC1 | 4.304 | 
CC(C)COCCCNC(=O)NCC(O)c1cccc(F)c1 (configuration not stated) | 2.496 | 
CN(CC(=O)NCc1ccco1)Cc1nc2c(s1)CCCC2 |  | 18.7% and 19.42%
COC(=O)CSCc1nc(-c2ccc(Cl)cc2)no1 |  | -107.5% and -111.6%
CN1C[C@@H](C(=O)N2CCOCC2)[C@@]2(CCc3ccccc3C(=O)N2)C1 | -1.963 | 
CC(=O)N1N=C(c2cccs2)OC1C(=O)Nc1ccc(C)cc1 (configuration not stated) | -16.37 | 
CN1CCC(CCc2ccnc(NC(=O)c3ccccn3)c2)CC1 |  | 67.18% and 85.05% and 49.69%
CCOc1ccccc1OC1CCN(Cc2ccn(C)c(=O)c2)CC1 | 8.133 | 
Cc1nn(C)cc1-c1cc(C(=O)NCC(C)(C)c2cccc(F)c2)n[nH]1 | -0.9712 | 
Cn1ccnc1C(=O)N1CCC2(CCN2Cc2ccc(F)cc2)C1.O=C(O)C(F)(F)F (configuration not stated) | -1.35 | 
Cc1ccnc(NC(=O)CCNC(=O)c2ccccc2Cl)c1 |  | 67.45% and 43.1%

SMILES | Percent Effect [%] | Percent Effect (10 mM as filed; unlikely as a test dose)
Cc1ccc(C2CN(Cc3cccc4[nH]ccc34)CCO2)nc1 (configuration not stated) | 9.691 | 
CCn1cc(C(=O)N2CCOC(c3nc(-c4cccs4)no3)C2)cn1 (configuration not stated) |  | 66.92% and 76% and 54.9%
Cc1cccc(C(=O)N2CCN(C(=O)Cc3ccccn3)CC2)c1C |  | 0.7402% and -14.31% and -17.8%
Cc1ccsc1CNC(=O)c1ccc(N2CCNC2=O)cc1 | -9.9 | 
CC(C)CC(=O)N1CCC(Nc2nc(O)cc(-c3ccsc3)n2)CC1 | 14.33 | 
c1ccc(OCCN2CCC(c3cnccn3)CC2)cc1 | 9.194 | 
Cn1cc(-c2nc(CN3CCc4c(ncn4C)C3)cs2)cn1 |  | 16.12% and 15.46% and 16.04%
O=C(CCCc1ccccn1)N1CCCC(n2cccn2)C1 (configuration not stated) | 0.2979 | 
NC(=O)CC1CCN(C(=O)NCc2ccc(-c3ccn[nH]3)cc2)CC1 | 2.866 | 
Cc1ccccc1CCNC(=O)CN1CCCC(Cn2cncn2)C1 (configuration not stated) | 7.953 | 
CC(C)n1cnc(-c2nc(C(=O)NC3CC3)c3ccccn23)c1 | 6.582 | 
C[C@@H]1CN(Cc2ccccn2)C[C@]12CCN(Cc1cccnc1)C2=O.O=C(O)C(F)(F)F.O=C(O)C(F)(F)F.O=C(O)C(F)(F)F | -3.791 | 
CC(=O)NC1CCCN(C(=O)NCc2cc[nH]n2)C1 (configuration not stated) | -1.899 | 
Cc1cc(-c2cc(F)ccc2C(=O)O)nc(C2CCCCN2C(C)C)n1 (configuration not stated) | 4.863 | 
CCC1CCCCN1C(=O)c1ccnc(N(C)C)c1 (configuration not stated) | 0.6463 | 
O=C(CC1CC1)N1CCc2ncc(Cn3cncn3)n2CC1.O=C(O)C(F)(F)F | 2.491 | 
Cc1cccc(Nc2cc(C3CCCN(CC(N)=O)C3)ccn2)n1.O=CO.O=CO (configuration not stated) |  | 98.38% and 92.39% and 79.92%
Cc1nn(CC(C)C)c(N(C)C)c1CNCc1ccccc1CO | 9.702 | 
Cc1cnccc1-n1nc(C(C)C)nc1CS(C)(=O)=O |  | 82.57% and 75%
Cc1n[nH]c(C2CN(C(=O)c3cc4c(s3)CCCC4)CCO2)n1 (configuration not stated) |  | 11.47% and -8.902% and 7.352%
CC(C)c1nc2c(n1C)CCN(Cc1nc(-c3cccs3)no1)C2 |  | 44.7% and 61.16% and 58.76%
CCC1c2ccsc2CCN1C(=O)NCc1ccc(C)nc1 (configuration not stated) | 6.154 | 
c1ccc2nc(N3CCOC(Cn4cccn4)C3)cnc2c1 (configuration not stated) | 7.131 | 
